Screening results from PubChem.
Shown are actives, neighbours in structure and some others; about 3.1% of the full set was active somewhere.
Anthrax LF prot: Bacillus anthracis LF protease inhibitors, primary screen, biochemical, multiplex microsphere, MLPCN library; Lethal factor (Bacillus anthracis), P15917; multiplex microsphere protease cleavage assay; inhibition, % at 10 µM; 360,000 tested, 0.12% active; AID 588501, 2011; in the data active = inhibition above about 30%; inconclusive = no clear call, values can overlap the other calls; also: plate controls were buffer without enzyme for full effect and enzyme alone for no effect
Target sequence (P15917 whole entry, looked up): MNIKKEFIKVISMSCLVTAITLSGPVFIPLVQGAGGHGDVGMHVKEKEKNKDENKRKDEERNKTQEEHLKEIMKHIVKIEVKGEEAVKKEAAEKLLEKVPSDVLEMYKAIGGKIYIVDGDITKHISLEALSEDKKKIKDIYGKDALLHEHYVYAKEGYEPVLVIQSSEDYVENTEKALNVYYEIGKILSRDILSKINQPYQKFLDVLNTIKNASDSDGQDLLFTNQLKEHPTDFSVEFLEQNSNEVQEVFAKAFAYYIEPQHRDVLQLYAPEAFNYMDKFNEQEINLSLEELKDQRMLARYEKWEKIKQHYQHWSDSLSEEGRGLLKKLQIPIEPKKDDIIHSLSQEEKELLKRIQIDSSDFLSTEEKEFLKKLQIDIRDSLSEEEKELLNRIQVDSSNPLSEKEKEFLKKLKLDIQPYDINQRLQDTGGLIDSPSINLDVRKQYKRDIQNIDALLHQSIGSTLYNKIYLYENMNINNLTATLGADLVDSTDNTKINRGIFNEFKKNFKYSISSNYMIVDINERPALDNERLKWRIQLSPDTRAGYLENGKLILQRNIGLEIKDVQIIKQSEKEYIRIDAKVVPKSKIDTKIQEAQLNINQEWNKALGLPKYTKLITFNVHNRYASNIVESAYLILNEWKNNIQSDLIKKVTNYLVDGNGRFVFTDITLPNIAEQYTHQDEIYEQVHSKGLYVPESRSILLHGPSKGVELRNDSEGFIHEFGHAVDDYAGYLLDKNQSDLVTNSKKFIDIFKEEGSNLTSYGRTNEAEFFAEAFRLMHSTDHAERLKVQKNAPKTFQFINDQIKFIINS
PriA SSB inh: inhibitors of Klebsiella pneumoniae PriA binding to SSB C-terminal tail, primary screen, biochemical, AlphaScreen | AlphaScreen SSBct-PriA binding, biotinylated peptide | PriA–SSB C-terminal tail interaction (Klebsiella pneumoniae) | inhibition, % at 33 µM | 430,000 tested, 0.6% active; in the data active = inhibition mostly above about 37%, no sharp cut-off; inactive = mostly below about 20%;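 also: plate controls were negative control peptide for no effect and reference peptide for full effect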
BoNT F protease: BoNT/F light chain protease inhibitors, primary screen, biochemical, flow cytometry, MLPCN library | AID 588497, 2011 | 360,000 tested, 0.22% active | inhibition, % at 10 µM | Multiplex microsphere protease cleavage assay; in the data active = inhibition above about 35%, passing the limit was not always enough; inconclusive = no clear call, values can overlap the other calls; also: plate controls were buffer without enzyme for full effect and enzyme alone for no effect
Bead autofluor: compound fluorescence in toxin protease inhibitor counterscreen. compound autofluorescence counterscreen, microsphere flow cytometry; active compounds read high. fluorescence intensity (no concentration beside the values). 360,000 tested, 3.1% active; in the data active = fluorescence intensity above about 16000; inconclusive = no clear call, values can overlap the other calls
BoNT A protease: BoNT/A light chain protease inhibitors, primary screen, biochemical, flow cytometry, MLPCN library. AID 588499, 2011. Botulinum neurotoxin type A light chain protease (Clostridium botulinum A str. ATCC 3502). inhibition, % at 10 µM. 360,000 tested, 0.17% active. multiplex microsphere protease substrate cleavage; in the data active = inhibition above about 30%; inconclusive = no clear call, values can overlap the other calls; also: plate controls were buffer without enzyme for full effect and enzyme alone for no effect
BoNTA LC inh 1: BoNT/A light chain protease inhibitors, confirmation, biochemical, flow cytometry, cherry pick 1 | shares compounds with BoNT F protease | multiplex microsphere protease assay | inhibition, % at 10 µM | 720 tested, 3% active; in the data active = inhibition above about 32%
BoNT-F LC CP1: BoNT/F light chain protease inhibitors, confirmation, biochemical, flow cytometry, cherry pick 1; inhibition, % at 10 µM; shares compounds with BoNT F protease; multiplex microsphere protease cleavage assay; 720 tested, under 10 active
Anthrax LF CP1: Bacillus anthracis LF protease inhibitors, confirmation, biochemical, multiplex microsphere, cherry pick 1 | shares compounds with BoNT F protease | inhibition, % at 10 µM | 720 tested, under 10 active | multiplex microsphere protease cleavage assay
BoNTA LC inh 2: BoNT/A light chain protease inhibitors, confirmation, biochemical, flow cytometry, cherry pick 2; shares compounds with BoNT A protease; inhibition, % at 10 µM; 150 tested, 10% active; multiplex microsphere protease cleavage assay; in the data active = inhibition above about 24%
LF protease CP2: Bacillus anthracis LF protease inhibitors, confirmation, biochemical, multiplex microsphere; shares compounds with BoNT A protease; multiplex microsphere protease cleavage assay; inhibition, % at 10 µM; 150 tested, 7% active; AID 602327, 2012; in the data active = inhibition above about 25%
BoNT-F LC CP2: BoNT/F light chain protease inhibitors, confirmation, biochemical, flow cytometry, cherry pick 2 | AID 602336, 2012 | inhibition, % at 10 µM | 150 tested, 7% active | shares compounds with BoNT A protease | multiplex microsphere protease cleavage assay; in the data active = inhibition above about 25%
* = called active by the depositor; ? = inconclusive; nt = no result given. Unless noted, no rule for the calls is given here.

SMILES | Anthrax LF prot | PriA SSB inh | BoNT F protease | Bead autofluor | BoNT A protease | BoNTA LC inh 1 | BoNT-F LC CP1 | Anthrax LF CP1 | others
Cc1oc(C)c(S(=O)(=O)NCc2cccs2)c1C(=O)O | 38* | 0 | ? | 4495 | ? | 0 | -3 | 2
N#Cc1ccc(C(=O)Nc2ccc3c(c2)CCC(=O)N3Cc2ccccc2)cc1 | nt | 4 | nt | nt | nt | nt | nt | nt
Cc1nc2ccc(NC(=O)c3cccc(S(=O)(=O)N4CC(C)OC(C)C4)c3)cc2s1 (stereo unspecified) | 30* | 2 | 20 | 7927 | 25 | nt | nt | nt | BoNTA LC inh 2=5;LF protease CP2=6;BoNT-F LC CP2=6
COc1ccc(S(=O)(=O)Nc2cccc(/C=C/C(=O)O)c2)cc1 | 0 | -12 | -3 | 2624 | 0 | nt | nt | nt
Cc1cc2cc(CNC(=O)Cc3ccc([N+](=O)[O-])cc3)ccc2n1C | -64 | 25 | -85 | 2033 | 77* | 2 | -10 | -3
CC(=O)Nc1ccc(S(=O)(=O)NCc2ccc3c(c2)cc(C)n3C)cc1 | -115 | 17 | -112 | 1283 | 72* | nt | nt | nt | BoNTA LC inh 2=19;LF protease CP2=23;BoNT-F LC CP2=-7
Cn1ccc2c(-c3cccc4ccccc34)cc3c(c21)C1CCC3C1 (stereo unspecified) | -13 | nt | 3 | 4492 | 0 | nt | nt | nt | BoNTA LC inh 2=1;LF protease CP2=-3;BoNT-F LC CP2=-3
O=C(c1cccc2ccccc12)N1CCC(CSc2ccccn2)CC1 | nt | 12 | nt | nt | nt | nt | nt | nt
O=C(NCc1ccccc1)C(c1ccc(F)cc1)N(Cc1ccc2c(c1)OCO2)C(=O)Cn1nnc(-c2cccs2)n1 (stereo unspecified) | 3 | -3 | 51* | 3945 | 3 | -1 | -9 | 0
COc1ccccc1N1CCN(S(=O)(=O)c2cc([N+](=O)[O-])ccc2C)CC1 | nt | 9 | nt | nt | nt | nt | nt | nt
Cc1cc2cc(CNC(=O)CCC(=O)O)ccc2n1C | -1 | -7 | -4 | 2670 | -2 | 0 | -1 | 1
CCn1c(Cc2ccccc2)nnc1SCC(=O)Nc1ccc(N)cc1 | -6 | -1 | -1 | 4968 | 0 | nt | nt | nt
O=C(Cc1cccnc1)NC1CCC(Oc2cnccn2)CC1 (stereo unspecified) | nt | -14 | nt | nt | nt | nt | nt | nt
Cc1ccc(-n2c(SCC(N)=O)nnc2-c2cnccn2)cc1 | 36* | -21 | ? | 3632 | -1 | 0 | 4 | 0
O=C(NCc1ccc(OC(F)(F)F)cc1)c1cccc2c1C(=O)c1ccc(N3CCC(Cc4ccccc4)CC3)cc1S2(=O)=O | 21 | 8 | 11 | 4518 | 13 | nt | nt | nt | BoNTA LC inh 2=7;LF protease CP2=6;BoNT-F LC CP2=15
Cc1ccc(N)c(C)c1 | 5 | 12 | -9 | 5840 | 0 | nt | nt | nt
O=C(c1c[nH]c(=O)[nH]1)N1CCCC(Oc2cnccn2)C1 (stereo unspecified) | nt | -11 | nt | nt | nt | nt | nt | nt
CC(C)(C)c1ccc(NC(=O)Nc2cnc3ccnn3c2)cc1 | nt | -8 | nt | nt | nt | nt | nt | nt
O=C(OCc1ccccc1)c1ccccc1 | 5 | -26 | 4 | 5354 | 0 | nt | nt | nt
Cc1cc2cc(CNS(=O)(=O)c3ccc4ccccc4c3)ccc2n1C | -89 | 28 | -108 | 2284 | 47* | nt | nt | nt | BoNTA LC inh 2=20;LF protease CP2=6;BoNT-F LC CP2=-27
COC(=O)c1ccc(C(=O)OC)c(NC(=O)CN(C)Cc2ccc(Cl)c(Cl)c2)c1 | 37* | -19 | 65* | 6413 | 10 | 0 | -5 | -5
COc1ccc(C(=O)NCCn2ccc3ccccc32)c(OC)c1 | 14 | 27 | -1 | 10678 | 9 | 0 | 0 | 6
Cc1cc2cc(CNC(=O)c3ccc(S(=O)(=O)N4CCOCC4)cc3)ccc2n1C | -76 | 7 | -92 | 1461 | 81* | nt | nt | nt | BoNTA LC inh 2=6;LF protease CP2=4;BoNT-F LC CP2=8
CCOC(=O)C1CCN(CCC(=O)Nc2cc(C)ccc2C)CC1 | 42* | 5 | ? | 3509 | 1 | 0 | -1 | -5
CCOc1ccccc1OCC(=O)OCC(=O)c1c(C)[nH]c2ccccc12 | 0 | -19 | 14 | 4284 | 3 | nt | nt | nt | BoNTA LC inh 2=1;LF protease CP2=-1;BoNT-F LC CP2=2
SMILES | Anthrax LF prot | PriA SSB inh | BoNT F protease | Bead autofluor | BoNT A protease | BoNTA LC inh 1 | BoNT-F LC CP1 | Anthrax LF CP1 | others
CCN1CCc2[nH]c3ccccc3c2C1 | 15 | -3 | 54* | 3806 | 5 | -2 | -9 | -3
COc1cc(OC)cc(C(=O)Nn2cnnc2)c1 | 37* | -5 | ? | 3694 | 3 | 0 | -6 | -2
COc1ccccc1N1CCN(CCNC(=O)c2ccccc2Cl)CC1 | nt | -13 | nt | nt | nt | nt | nt | nt
O=C(c1ccc(Oc2ncccn2)cc1)N1CCN(c2cnnc(N3CCCC3)c2)CC1 | nt | -6 | nt | nt | nt | nt | nt | nt
COc1ccc(CC2(CO)CCN(S(=O)(=O)c3sccc3C)CC2)cc1 | -6 | -11 | 38* | 4205 | 6 | 1 | -7 | 1
O=C(CCn1ccc(=O)[nH]c1=O)NCCOc1ccc(-c2ccc(F)cc2)nn1 | nt | -20 | nt | nt | nt | nt | nt | nt
CC(C)c1nnc(C2CCN(CC(=O)Nc3ccc(Br)cc3)CC2)o1 | nt | -7 | nt | nt | nt | nt | nt | nt
CCCN1CCCc2cc(CCNC(=O)C(C)C)ccc21 | nt | 59 | nt | nt | nt | nt | nt | nt
Cc1cc2cc(CNC(=O)c3ccc(S(=O)(=O)N(C)C)cc3)ccc2n1C | -64 | 11 | -66 | 1889 | 82* | nt | nt | nt | BoNTA LC inh 2=9;LF protease CP2=9;BoNT-F LC CP2=18
CN(CC(=O)NCCc1ccc(S(N)(=O)=O)cc1)Cc1c(F)cccc1Cl | 5 | 4 | 40* | 3568 | -2 | 1 | -4 | -5
Cc1cc2ccccc2n1CCNC(=O)C(C)Oc1ccccc1 (stereo unspecified) | -77 | 35 | -122 | 975 | 79* | nt | nt | nt | BoNTA LC inh 2=17;LF protease CP2=16;BoNT-F LC CP2=0
O=C(NCC1CCN(c2cnccn2)CC1)Nc1cccs1 | nt | 3 | nt | nt | nt | nt | nt | nt
Cc1cccc(C(=O)OCC(=O)c2c(C)[nH]c3ccccc23)c1O | -5 | 5 | 2 | 4168 | -1 | nt | nt | nt | BoNTA LC inh 2=0;LF protease CP2=1;BoNT-F LC CP2=1
COc1cccc(S(=O)(=O)NCc2ccc(C(=O)NCC3CCCO3)cc2)c1 (stereo unspecified) | -19 | 1 | 38* | 10761 | 29 | -1 | -3 | 0
CCCCc1ccc(NC(=O)CSc2cn(CCNC(=O)c3ccccc3F)c3ccccc23)cc1 | nt | 6 | nt | nt | nt | nt | nt | nt
Cc1cc2cc(CNC(=O)Cc3cccs3)ccc2n1C | -53 | 15 | -62 | 2301 | 75* | nt | nt | nt | BoNTA LC inh 2=20;LF protease CP2=9;BoNT-F LC CP2=-23
